Laboratory results published in PubChem BioAssay (NCI).
Where “and” joins values, the source holds several entries; their conditions need not be identical. Equal entries are not always repeated. About 83,000 compounds went through this panel and 20% of them were active in at least one assay; those are over-represented in the sample as a whole.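 Activity criterion: percent growth below 10, measured after cells in 96-well plates were exposed to a single compound concentration for 48 hours.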 Calls of active or inactive are those of the source.

Legend:
Test in all cases: NCI-60 one-dose screen, 48 h (100 = growth as untreated, 0 = no growth, -100 = all killed)
NCI-H23 lung = tested on: NCI-H23 lung
NCI-H226 lung = tested on: NCI-H226 lung
NCI-H322M lung = tested on: NCI-H322M lung
HOP-62 NSCLC = tested on: HOP-62 NSCLC
NCI-H460 lung = tested on: NCI-H460 lung
HOP-92 NSCLC = tested on: HOP-92 NSCLC
NCI-H522 lung = tested on: NCI-H522 lung
A549/ATCC NSCLC = tested on: A549/ATCC NSCLC
786-0 renal = tested on: 786-0 renal
DU-145 prostate = tested on: DU-145 prostate
K-562 leukemia = tested on: K-562 leukemia
MALME-3M melanoma = tested on: MALME-3M melanoma
MDA-MB-231 breast = tested on: MDA-MB-231 breast
RXF 393 renal = tested on: RXF 393 renal
SF-268 CNS = tested on: SF-268 CNS
SF-295 CNS = tested on: SF-295 CNS
SF-539 CNS = tested on: SF-539 CNS
UACC-257 melanoma = tested on: UACC-257 melanoma
HCT-15 colon = tested on: HCT-15 colon
M14 melanoma = tested on: M14 melanoma

Measured: growth

CN1CCN(c2ccc3nc(-c4ccc5nc(-c6ccc(O)cc6)[nH]c5c4)[nH]c3c2)CC1
inactive: NCI-H23 lung; 10 µM 74% | NCI-H226 lung; 10 µM 88.5% | NCI-H322M lung; 10 µM 106% | HOP-62 NSCLC; 10 µM 95.8% | NCI-H460 lung; 10 µM 107% | HOP-92 NSCLC; 10 µM 42.1% | NCI-H522 lung; 10 µM 47% | A549/ATCC NSCLC; 10 µM 62.1% | 786-0 renal; 10 µM 87.2% | DU-145 prostate; 10 µM 84.5% | K-562 leukemia; 10 µM 50.2% | MALME-3M melanoma; 10 µM 37.9% | MDA-MB-231 breast; 10 µM 121% | RXF 393 renal; 10 µM 37.3% | SF-268 CNS; 10 µM 82.9% | SF-295 CNS; 10 µM 96.3% | SF-539 CNS; 10 µM 77% | UACC-257 melanoma; 10 µM 113% | HCT-15 colon; 10 µM 94.3%

N#C/C(=C1C=C/C(=N\O)C(Cl)=C\1)c1ccccc1
inactive: NCI-H23 lung; 10 µM 82.8% | NCI-H226 lung; 10 µM 87.8% | NCI-H322M lung; 10 µM 55.3% | HOP-62 NSCLC; 10 µM 33.2% | NCI-H460 lung; 10 µM 14.3% | HOP-92 NSCLC; 10 µM 38.3% | A549/ATCC NSCLC; 10 µM 31.2% | 786-0 renal; 10 µM 43% | DU-145 prostate; 10 µM 40.2% | K-562 leukemia; 10 µM 20.9% | MALME-3M melanoma; 10 µM 58.7% | MDA-MB-231 breast; 10 µM 20.6% | RXF 393 renal; 10 µM 43.9% | SF-268 CNS; 10 µM 27% | M14 melanoma; 10 µM 46% | HCT-15 colon; 10 µM 22.2%
active: SF-295 CNS; 10 µM -32.2% | SF-539 CNS; 10 µM 2.46%

BrC/C=C/C[P+](c1ccccc1)(c1ccccc1)c1ccccc1
inactive: NCI-H23 lung; 10 µM 84.2% | NCI-H226 lung; 10 µM 76.2% | NCI-H322M lung; 10 µM 96.5% | HOP-62 NSCLC; 10 µM 27.4% | NCI-H460 lung; 10 µM 57.4% | HOP-92 NSCLC; 10 µM 60.4% | NCI-H522 lung; 10 µM 40% | A549/ATCC NSCLC; 10 µM 44% | 786-0 renal; 10 µM 46.2% | DU-145 prostate; 10 µM 39.7% | K-562 leukemia; 10 µM 17.5% | MALME-3M melanoma; 10 µM 60.6% | MDA-MB-231 breast; 10 µM 77.4% | RXF 393 renal; 10 µM 81.8% | SF-268 CNS; 10 µM 58.7% | SF-295 CNS; 10 µM 38.2% | SF-539 CNS; 10 µM 10% | UACC-257 melanoma; 10 µM 47.9% | M14 melanoma; 10 µM 49.9% | HCT-15 colon; 10 µM 37.3%

COc1cc(C(C)(C)C)cc(OC)c1C(O)(c1c(OC)cc(C(C)(C)C)cc1OC)c1c(OC)cc(C(C)(C)C)cc1OC
active: NCI-H23 lung; 10 µM -51.2% | NCI-H226 lung; 10 µM -65.7% | NCI-H322M lung; 10 µM -68.6% | HOP-62 NSCLC; 10 µM -95.3% | NCI-H460 lung; 10 µM -82.1% | HOP-92 NSCLC; 10 µM -66.2% | NCI-H522 lung; 10 µM -56.4% | A549/ATCC NSCLC; 10 µM -54.4% | 786-0 renal; 10 µM -96.6% | DU-145 prostate; 10 µM -100% | K-562 leukemia; 10 µM -89.4% | MALME-3M melanoma; 10 µM -80.8% | MDA-MB-231 breast; 10 µM -85.2% | RXF 393 renal; 10 µM -27.4% | SF-268 CNS; 10 µM -77% | SF-295 CNS; 10 µM -78.9% | UACC-257 melanoma; 10 µM -46.1% | M14 melanoma; 10 µM -94.6% | HCT-15 colon; 10 µM -85.8%

O=c1[nH]cc(F)c(=O)[nH]1
inactive: NCI-H23 lung; 10 µM 55% and 55.2% | NCI-H23 lung; 25 µM 39% | NCI-H23 lung; 50 µM 41.6% | NCI-H226 lung; 10 µM 85.2% and 94.1% | NCI-H226 lung; 25 µM 69.5% | NCI-H322M lung; 10 µM 62.5% and 58.5% | NCI-H322M lung; 25 µM 59.5% | NCI-H322M lung; 50 µM 48.6% | HOP-62 NSCLC; 10 µM 46.6% and 82.3% | HOP-62 NSCLC; 25 µM 47.8% | HOP-62 NSCLC; 50 µM 42.4% | NCI-H460 lung; 10 µM 16% and 20% | NCI-H460 lung; 25 µM 13% | NCI-H460 lung; 50 µM 13.9% | HOP-92 NSCLC; 10 µM 87.3% and 49.3% | HOP-92 NSCLC; 25 µM 50.6% | HOP-92 NSCLC; 50 µM 75.7% | NCI-H522 lung; 10 µM 62.1% and 62.2% | NCI-H522 lung; 25 µM 58% | A549/ATCC NSCLC; 25 µM 34.2% | A549/ATCC NSCLC; 50 µM 31.2% | 786-0 renal; 10 µM 64.2% and 62.2% | 786-0 renal; 25 µM 48.7% | 786-0 renal; 50 µM 59% | DU-145 prostate; 10 µM 57.4% and 65.3% | DU-145 prostate; 25 µM 35.5% | DU-145 prostate; 50 µM 20.5% | K-562 leukemia; 10 µM 64.6% and 69.4% | K-562 leukemia; 25 µM 42.3% | K-562 leukemia; 50 µM 41.5% | MALME-3M melanoma; 10 µM 53.1% and 69.9% | MALME-3M melanoma; 25 µM 58.2% | MALME-3M melanoma; 50 µM 53.7% | MDA-MB-231 breast; 10 µM 96.2% and 84.6% | MDA-MB-231 breast; 25 µM 78.1% | MDA-MB-231 breast; 50 µM 77.2% | RXF 393 renal; 10 µM 63.4% and 10.7% | RXF 393 renal; 25 µM 34.3% | RXF 393 renal; 50 µM 54.4% | SF-268 CNS; 10 µM 81.3% and 91.9% | SF-268 CNS; 25 µM 59% | SF-268 CNS; 50 µM 47.7% | SF-295 CNS; 10 µM 77% and 100% | SF-295 CNS; 25 µM 69.1% | SF-295 CNS; 50 µM 90.5% | SF-539 CNS; 50 µM 22.8% | UACC-257 melanoma; 10 µM 73.1% and 22.6% | UACC-257 melanoma; 25 µM 19.5% | UACC-257 melanoma; 50 µM 53.5% | M14 melanoma; 10 µM 64% and 28.9% | M14 melanoma; 50 µM 42.4% | HCT-15 colon; 10 µM 48.1% and 51.4% | HCT-15 colon; 25 µM 26.5% | HCT-15 colon; 50 µM 37.8%
active: A549/ATCC NSCLC; 10 µM -11.5% | SF-539 CNS; 10 µM -0.0094% and -4.58% | SF-539 CNS; 25 µM -19.6%

Nc1ccc2cc(Br)c3ccccc3c2c1
active: RXF 393 renal; 10 µM 4.19%
inactive: NCI-H23 lung; 10 µM 69.5% | NCI-H226 lung; 10 µM 59.4% | NCI-H322M lung; 10 µM 64.7% | HOP-62 NSCLC; 10 µM 80.9% | NCI-H460 lung; 10 µM 54.1% | HOP-92 NSCLC; 10 µM 75.3% | NCI-H522 lung; 10 µM 86.9% | A549/ATCC NSCLC; 10 µM 63% | 786-0 renal; 10 µM 54.8% | DU-145 prostate; 10 µM 61.8% | K-562 leukemia; 10 µM 31.7% | MALME-3M melanoma; 10 µM 97.8% | SF-268 CNS; 10 µM 68.9% | SF-295 CNS; 10 µM 21% | SF-539 CNS; 10 µM 47.9% | UACC-257 melanoma; 10 µM 90.1% | M14 melanoma; 10 µM 78.5% | HCT-15 colon; 10 µM 33.2%
